# Assay results reported in PubChem BioAssay (Tox21).
# Where “and” joins values, the source holds several entries; their conditions need not be identical. Identical values can stand only once. Values without a mark were called inactive. Results filed as inconclusive are left out. Entries that show only a call come without a potency. Calls of active or inactive are those of the source. Unless noted, calls come from the whole dose curve; as a rule, active = well fitted curve in the direction sought with a large enough effect in the repeat runs; inconclusive = weak or mixed curves; inactive = no such curve, though single readings can be large; an effect the other way counts as inactive or inconclusive.
# How the values were obtained:
# [1] = qHTS assay to identify small molecule antagonists of the sonic hedgehog signaling (Shh) pathway (AID 1259369; calls by dose curve; note: nearly all actives have a fitted effect of over 45% in size; note: potency is the fitted concentration of half-maximal effect)
# Procedure, shortened: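 For antagonist detection, the reporter line received test compounds together with conditioned medium, incubated 24hr at 37 C, 5% CO2, then luminescence was recorded following 30min room-temperature luciferase reagent incubation.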
# [2] = qHTS assay to identify small molecule agonists of the androgen receptor (AR) signaling pathway in the presence of an antagonist - cell viability counter screen (AID 1259379);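 note: MDA-kb2 human breast cancer cells carrying an MMTV luciferase reporter; series mostly up to about 92 µM; nearly all actives have a fitted effect of over 25% in size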
# Procedure, shortened: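 Seed MDA-kb2 at 3,000 cells/well; incubate 5 hr, 37C, 0% CO2. Add nilutamide to 3.0uM final, then pin compounds at 15 concentrations. Incubate 16 hr. Add CellTiter-Fluor at 15 hr, read fluorescence after 1 hr.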
# [3] = qHTS assay to identify small molecule agonists of the estrogen receptor beta (ER-beta) signaling pathway - cell viability counter screen (AID 1259380); note: nearly all actives have a fitted effect of over 30% in size
# Procedure, shortened: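 CellTiter-Glo read, 30 min RT, same wells as bla assay; cells ER-beta-UAS-bla HEK293T; 16 hr compound, 37C; medium 2% charcoal-stripped FBS.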
# [4] = molecular target: Androgen receptor (Homo sapiens) (UniProt P10275); test: qHTS assay to identify small molecule agonists of the androgen receptor (AR) signaling pathway in the presence of an antagonist (AID 1259381; calls by dose curve; note: nearly all actives have a fitted effect of over 15% in size)
# Chain of Androgen receptor (Homo sapiens) (P10275 whole entry, looked up): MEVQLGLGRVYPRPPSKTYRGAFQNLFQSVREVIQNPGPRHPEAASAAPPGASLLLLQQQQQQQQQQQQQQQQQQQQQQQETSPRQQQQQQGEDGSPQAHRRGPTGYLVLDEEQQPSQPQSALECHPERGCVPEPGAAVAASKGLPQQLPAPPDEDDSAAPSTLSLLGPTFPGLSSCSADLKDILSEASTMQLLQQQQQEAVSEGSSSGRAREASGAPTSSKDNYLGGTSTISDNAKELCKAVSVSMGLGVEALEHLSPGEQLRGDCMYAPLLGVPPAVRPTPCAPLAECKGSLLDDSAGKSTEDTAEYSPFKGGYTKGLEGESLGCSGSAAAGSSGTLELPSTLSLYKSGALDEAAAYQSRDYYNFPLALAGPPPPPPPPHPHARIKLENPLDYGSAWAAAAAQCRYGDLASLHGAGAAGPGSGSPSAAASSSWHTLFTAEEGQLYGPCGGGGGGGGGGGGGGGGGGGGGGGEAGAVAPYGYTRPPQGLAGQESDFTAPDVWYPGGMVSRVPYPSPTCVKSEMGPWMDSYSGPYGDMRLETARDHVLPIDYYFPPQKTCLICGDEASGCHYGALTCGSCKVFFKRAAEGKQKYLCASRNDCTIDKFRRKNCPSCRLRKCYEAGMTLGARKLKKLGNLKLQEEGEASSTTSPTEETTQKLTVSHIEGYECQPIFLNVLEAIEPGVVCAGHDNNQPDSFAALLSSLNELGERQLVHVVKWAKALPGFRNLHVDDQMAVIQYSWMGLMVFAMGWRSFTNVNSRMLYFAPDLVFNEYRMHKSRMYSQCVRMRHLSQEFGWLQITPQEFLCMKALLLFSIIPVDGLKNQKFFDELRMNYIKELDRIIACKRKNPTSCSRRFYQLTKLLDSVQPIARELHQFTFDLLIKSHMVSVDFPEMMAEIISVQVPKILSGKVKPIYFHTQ
# Procedure, shortened: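 Test compounds at 15 concentrations were incubated for 16hr with MDA-kb2 reporter cells in presence of 3.0uM nilutamide (final). Signal: ONE-Glo luciferase luminescence.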
# [5] = qHTS assay to identify small molecule antagonists of the estrogen receptor beta (ER-beta) signaling pathway - cell viability counter screen (AID 1259382);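 note: HEK293T cells carrying ER-beta-UAS-bla reporter stimulated with estradiol; series mostly up to about 92 µM; nearly all actives have a fitted effect of over 55% in size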
# Procedure, shortened: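 In this multiplexed counter screen, cells were seeded at 2,000 per well in medium with 2% charcoal-stripped FBS and incubated 6 hr before compound and 1nM final E2 were added. Sixteen hours later, ATP-based luminescence reported viability.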
# [6] = molecular target: Estrogen receptor (Homo sapiens) (UniProt P03372); test: qHTS assay to identify small molecule agonists of the estrogen receptor alpha (ER-alpha) signaling pathway in the presence of an antagonist (AID 1259383; calls by dose curve; note: top concentration of the series differs between compounds; nearly all actives have a fitted effect of over 15% in size)
# Chain of Estrogen receptor (Homo sapiens) (P03372 whole entry, looked up): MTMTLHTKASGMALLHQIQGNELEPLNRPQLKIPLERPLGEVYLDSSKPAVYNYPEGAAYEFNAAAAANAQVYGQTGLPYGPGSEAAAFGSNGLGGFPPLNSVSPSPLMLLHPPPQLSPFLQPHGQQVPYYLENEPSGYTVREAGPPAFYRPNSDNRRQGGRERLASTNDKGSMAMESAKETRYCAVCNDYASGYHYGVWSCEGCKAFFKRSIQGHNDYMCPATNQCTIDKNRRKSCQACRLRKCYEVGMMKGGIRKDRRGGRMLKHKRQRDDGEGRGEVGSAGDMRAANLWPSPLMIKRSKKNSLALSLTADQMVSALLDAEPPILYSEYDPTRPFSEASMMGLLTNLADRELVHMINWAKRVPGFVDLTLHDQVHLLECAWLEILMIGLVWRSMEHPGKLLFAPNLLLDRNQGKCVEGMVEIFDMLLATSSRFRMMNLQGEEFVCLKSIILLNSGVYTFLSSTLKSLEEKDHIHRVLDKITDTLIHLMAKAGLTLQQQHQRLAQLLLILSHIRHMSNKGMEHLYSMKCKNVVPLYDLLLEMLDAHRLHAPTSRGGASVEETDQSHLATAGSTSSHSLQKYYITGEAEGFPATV
# Procedure, shortened: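 Stably transfected VM7Luc4E2 reporter cells, kept 5 days in charcoal-stripped serum, received ICI-182,780 at 10.0nM final before compound addition. Following 22hr incubation at 37C and 5% CO2, luciferase signal was read by luminescence.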
# [7] = qHTS assay to identify small molecule agonists of the estrogen receptor alpha (ER-alpha) signaling pathway in the presence of an antagonist - cell viability counter screen (AID 1259386);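 note: series mostly up to about 92 µM; cells exposed to compounds for 22 h at 37 °C before the viability read; nearly all actives have a fitted effect of over 30% in size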
# Procedure, shortened: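 Viability counter screen using VM7Luc4E2 (full-length ER-alpha, four ERE-luciferase). The cells were treated with compounds alongside ICI-182,780 10.0nM for 22hr, and live-cell protease fluorescence was quantified with CellTiter-Fluor.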
# [8] = molecular target: Progesterone receptor (Homo sapiens) (UniProt P06401); test: qHTS assay to identify small molecule agonists of the progesterone receptor (PR) signaling pathway (AID 1346784; calls by dose curve; note: nearly all actives have a fitted effect of over 30% in size)
# Chain of Progesterone receptor (Homo sapiens) (P06401 whole entry, looked up): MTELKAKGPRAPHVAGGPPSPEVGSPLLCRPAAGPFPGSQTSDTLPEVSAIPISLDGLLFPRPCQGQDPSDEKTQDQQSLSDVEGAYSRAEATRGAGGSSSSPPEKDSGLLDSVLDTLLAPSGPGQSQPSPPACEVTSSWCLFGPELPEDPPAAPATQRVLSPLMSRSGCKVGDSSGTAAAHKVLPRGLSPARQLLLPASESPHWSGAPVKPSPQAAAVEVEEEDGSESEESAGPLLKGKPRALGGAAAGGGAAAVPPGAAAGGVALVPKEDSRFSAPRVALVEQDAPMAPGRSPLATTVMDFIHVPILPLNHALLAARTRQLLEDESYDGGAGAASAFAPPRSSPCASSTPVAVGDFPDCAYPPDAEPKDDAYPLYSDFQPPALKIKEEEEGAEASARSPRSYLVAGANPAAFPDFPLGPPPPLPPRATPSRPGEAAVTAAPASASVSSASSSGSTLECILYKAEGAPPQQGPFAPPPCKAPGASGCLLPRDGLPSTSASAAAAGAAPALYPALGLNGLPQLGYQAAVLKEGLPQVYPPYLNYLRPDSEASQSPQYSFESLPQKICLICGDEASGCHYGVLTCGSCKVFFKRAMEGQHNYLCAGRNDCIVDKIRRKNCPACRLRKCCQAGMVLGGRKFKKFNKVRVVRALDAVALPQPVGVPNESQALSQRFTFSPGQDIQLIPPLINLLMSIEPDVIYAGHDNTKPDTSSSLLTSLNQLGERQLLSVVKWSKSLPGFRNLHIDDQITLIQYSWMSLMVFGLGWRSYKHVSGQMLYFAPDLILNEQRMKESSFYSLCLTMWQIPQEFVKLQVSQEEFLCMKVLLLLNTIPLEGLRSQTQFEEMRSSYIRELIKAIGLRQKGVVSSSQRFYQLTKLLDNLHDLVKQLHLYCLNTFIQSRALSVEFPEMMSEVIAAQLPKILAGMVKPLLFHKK
# Procedure, shortened: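 PR-UAS-bla HEK 293T cells carrying a UAS-driven beta-lactamase reporter were seeded in medium with 2% charcoal-stripped FBS, preincubated 6 hr at 37C, then exposed to compounds in DMSO for 16 hr; agonism was read by LiveBLAzer B/G FRET fluorescence.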
# [9] = molecular target: Progesterone receptor (Homo sapiens) (UniProt P06401); test: qHTS assay to identify small molecule antagonists of the progesterone receptor (PR) signaling pathway (AID 1346795; active = well fitted inhibition curve with a large enough effect in the signal ratio in the repeat runs, not every such curve was filed as active; the % refers to the signal ratio; note: potency is the fitted concentration of half-maximal effect)
# Procedure, shortened: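 PR-UAS-bla HEK293T cells carrying a UAS-driven beta-lactamase reporter were plated in medium with 2% charcoal-stripped FBS and rested 6 hr at 37C. Compounds were added with 1 nM R5020 (final) for 16 hr, then FRET substrate loaded 2 hr at room temperature.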
# [10] = qHTS assay to identify small molecule antagonists of the progesterone receptor (PR) signaling pathway - cell viability counter screen (AID 1346798); note: series mostly up to about 92 µM; nearly all actives have a fitted effect of over 50% in size
# Procedure, shortened: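 PR-UAS-bla HEK293T cells in medium with 2% charcoal-stripped FBS were treated with compounds plus R5020 for 16 hr at 37C. Cell viability was then read by CellTiter-Glo luminescence after 30 min at room temperature in the same wells.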
# [11] = qHTS assay to identify small molecule antagonists of the TGF-beta/Smad signaling pathway - cell viability counter screen (AID 1346824); note: nearly all actives have a fitted effect of over 50% in size
# Procedure, shortened: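 SBE-bla HEK 293T cells were plated overnight at 37 C, then given compounds in DMSO plus TGF-beta1 (added as 0.25 ng/mL solution) for 5 hr. After the bla read, CellTiter-Glo was added to the same wells and luminescence read after 30 min at room temperature.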
# [12] = qHTS assay to identify small molecule agonists of the TGF-beta/Smad signaling pathway - cell viability counter screen (AID 1346829); note: top concentration of the series differs between compounds; nearly all actives have a fitted effect of over 45% in size
# Procedure, shortened: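 After overnight seating at 37 C and 5% CO2, reporter cells got compounds for 5 hr and FRET substrate for 2 hr; cell viability then came from CellTiter-Glo luminescence.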
# [13] = qHTS assay to identify small molecule agonists of the TGF-beta/Smad signaling pathway (AID 1346859; active = well fitted activation curve with a large enough effect in the signal ratio in the repeat runs, not every such curve was filed as active; the % refers to the signal ratio; note: series mostly up to about 77 µM)
# Procedure, shortened: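 HEK 293T cells stably carrying a beta-lactamase reporter driven by the Smad binding element were seeded overnight, exposed to DMSO-dissolved compounds for 5 hr at 37 C, 5% CO2, then loaded with FRET substrate for 2 hr at room temperature.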
# [14] = molecular target: Thyrotropin-releasing hormone receptor (Homo sapiens) (UniProt P34981); test: qHTS assay to identify small molecule antagonists of the thyrotropin-releasing hormone receptor (TRHR) signaling pathway (AID 1346877; active = well fitted inhibition curve with a large enough effect in the repeat runs, not every such curve was filed as active; note: series mostly up to about 51 µM)
# Chain of Thyrotropin-releasing hormone receptor (Homo sapiens) (P34981 whole entry, looked up): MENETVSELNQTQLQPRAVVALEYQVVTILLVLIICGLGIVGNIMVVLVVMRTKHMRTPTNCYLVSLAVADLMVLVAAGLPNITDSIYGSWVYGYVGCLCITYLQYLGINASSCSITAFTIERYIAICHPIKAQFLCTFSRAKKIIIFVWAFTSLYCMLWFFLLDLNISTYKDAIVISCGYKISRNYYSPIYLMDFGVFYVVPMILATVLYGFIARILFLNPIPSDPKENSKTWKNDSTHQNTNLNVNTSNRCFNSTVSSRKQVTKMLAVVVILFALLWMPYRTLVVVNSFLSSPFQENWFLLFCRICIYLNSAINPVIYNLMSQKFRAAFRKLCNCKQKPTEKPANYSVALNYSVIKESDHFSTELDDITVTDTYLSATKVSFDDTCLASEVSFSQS
# Procedure, shortened: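 Following an 18 h incubation at 37 °C and a 2 h calcium dye load, TRHR-HEK293 cells were exposed to compound (5 min, room temperature) and challenged with TRH, 1 nM final.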
# [15] = molecular target: Thyrotropin-releasing hormone receptor (Homo sapiens) (UniProt P34981); test: qHTS assay to identify small molecule agonists of the thyrotropin-releasing hormone receptor (TRHR) signaling pathway (AID 1346891; calls by dose curve; note: series mostly up to about 58 µM)
# Procedure, shortened: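 TRHR-expressing HEK293 cells were plated 18 h at 37 °C/5% CO2, loaded with calcium dye 2 h at 37 °C, then given compound in DMSO; fluorescence was read kinetically for 3 min at 1 s intervals.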
# [16] = qHTS assay to identify small molecule agonists or antagonists of the thyroid stimulating hormone receptor (TSHR) signaling pathway - wild type cell line counter screen (AID 1259384; calls by dose curve)
# Procedure, shortened: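 Wild-type HEK293 cells were plated 18 h at 37 C/5% CO2, pin-dosed with compound plus Ro20-1724 medium, held 30 min at room temperature, then given cAMP-d2 and anti-cAMP-cryptate; fluorescence was read after 1 h. Fifteen concentrations, triplicate.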
# [17] = molecular target: Thyrotropin receptor (Homo sapiens) (UniProt P16473); test: qHTS assay to identify small molecule antagonists of the thyroid stimulating hormone receptor (TSHR) signaling pathway (AID 1259385; calls by dose curve; note: nearly all actives have a fitted effect of over 20% in size)
# Chain of Thyrotropin receptor (Homo sapiens) (P16473 whole entry, looked up): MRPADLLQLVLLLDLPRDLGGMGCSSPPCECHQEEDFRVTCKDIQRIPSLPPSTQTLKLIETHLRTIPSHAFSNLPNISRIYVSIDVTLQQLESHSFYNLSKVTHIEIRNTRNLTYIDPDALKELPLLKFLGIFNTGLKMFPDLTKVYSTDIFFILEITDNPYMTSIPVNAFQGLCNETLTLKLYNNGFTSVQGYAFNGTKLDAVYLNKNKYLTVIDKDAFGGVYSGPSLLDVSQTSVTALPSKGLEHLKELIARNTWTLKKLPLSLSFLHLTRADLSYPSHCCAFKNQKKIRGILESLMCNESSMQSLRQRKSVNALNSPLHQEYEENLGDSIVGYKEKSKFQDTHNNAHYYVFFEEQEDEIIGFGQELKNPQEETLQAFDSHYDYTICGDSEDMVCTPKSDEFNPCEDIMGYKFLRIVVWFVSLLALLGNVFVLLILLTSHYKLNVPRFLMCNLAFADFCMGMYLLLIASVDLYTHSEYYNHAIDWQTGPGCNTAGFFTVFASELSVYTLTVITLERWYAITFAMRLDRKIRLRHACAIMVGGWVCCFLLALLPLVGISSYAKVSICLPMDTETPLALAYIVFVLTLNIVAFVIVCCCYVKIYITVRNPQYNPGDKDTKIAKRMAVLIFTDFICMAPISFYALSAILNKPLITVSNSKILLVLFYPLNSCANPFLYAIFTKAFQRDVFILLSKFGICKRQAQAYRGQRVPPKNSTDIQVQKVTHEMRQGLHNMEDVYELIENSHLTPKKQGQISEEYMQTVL
# Procedure, shortened: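 TSHR-HEK293 cells were plated and held 18 h at 37C/5% CO2, then given compound plus Ro20-1724 and stimulated with TSH at 1.5 ng/mL final. After 30 min at room temperature, cAMP was detected with cAMP-d2/anti-cAMP-cryptate (1 h) by fluorescence.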
# [18] = qHTS assay to identify small molecule agonists of the progesterone receptor (PR) signaling pathway - cell viability counter screen (AID 1346799; calls by dose curve; note: nearly all actives have a fitted effect of over 45% in size)
# Procedure, shortened: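 PR-UAS-bla HEK293T cells, 3,000 per well in medium with 2% charcoal-stripped FBS, were preincubated 6 hr at 37C, then exposed to compounds for 16 hr; viability was read as CellTiter-Glo luminescence after 30 min at room temperature.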
smiles,measurement,setting,value
N=C(N)c1ccc2cc(OC(=O)c3ccc(N=C(N)N)cc3)ccc2c1,Potency,[1],inactive
same,Potency,[2],inactive
same,Potency,[3],inactive
same,Potency,[4],inactive
same,Potency,[5],inactive
same,Potency,[6],inactive
same,Potency,[7],inactive
same,Potency,[8],inactive
same,Potency,[9],inactive
same,Potency,[10],inactive
same,Potency,[11],inactive
same,outcome,[12],inactive
same,outcome,[13],inactive
same,outcome,[14],inactive
same,outcome,[15],inactive
N[C@@H](C(=O)N[C@@H]1C(=O)N2C(C(=O)O)=C(Cl)CS[C@H]12)c1ccccc1,"activity change, negative = inhibition",[1],-3.06% [at 8.39 µM]
same,"activity change, negative = cytotoxicity",[2],-6.11% [at 8.39 µM]
same,"activity change, negative = cytotoxicity",[3],2.28% [at 8.39 µM]
same,"activity change, negative = cytotoxicity",[5],5.71% [at 8.39 µM]
same,activation,[6],0.817% [at 8.39 µM]
same,cAMP activity change,[16],-1.5% [at 8.39 µM]
same,"activity change, negative = inhibition",[17],1.57% [at 8.39 µM]
same,"activity change, negative = cytotoxicity",[7],-0.6% [at 8.39 µM]
same,activation,[8],0.163% [at 8.39 µM]
same,"activity change, negative = inhibition",[9],5.57% [at 8.39 µM]
same,"activity change, negative = cytotoxicity",[10],1.94% [at 8.39 µM]
same,"activity change, negative = cytotoxicity",[18],-11.1% [at 8.39 µM]
same,"viability change, negative = cytotoxic",[11],-15% [at 6.97 µM]
same,"activity change, negative = cytotoxicity",[12],-0.75% [at 6.97 µM]
same,activation,[13],1.83% [at 6.97 µM]
same,"activity, negative = inhibition",[14],1.85% [at 4.65 µM]
same,activation,[15],-0.0304% [at 5.23 µM]
CC(C)NCCCC1(C(N)=O)c2ccccc2-c2ccccc21,Potency,[1],inactive
same,Potency,[2],inactive
same,Potency,[3],inactive
same,Potency,[5],inactive
same,Potency,[6],inactive
same,outcome,[16],inactive
same,Potency,[17],inactive
same,Potency,[7],inactive
same,Potency,[8],inactive
same,Potency,[9],inactive
same,Potency,[18],inactive
same,Potency,[11],inactive
same,outcome,[12],inactive
same,outcome,[13],inactive
same,outcome,[14],inactive
same,outcome,[15],inactive
CC(=O)Nc1c(I)cc(I)c(C(=O)O)c1I,Potency,[1],inactive
same,Potency,[2],inactive
same,Potency,[3],inactive
same,Potency,[5],inactive
same,Potency,[6],inactive
same,Potency,[7],inactive
same,Potency,[8],inactive
same,Potency,[9],inactive
same,Potency,[11],inactive
same,outcome,[12],inactive
same,outcome,[13],inactive
CCCCCCCCCCCCN(CCCCCCCCCCCC)CCCCCCCCCCCC,Potency,[1],inactive
same,Potency,[2],inactive
same,Potency,[3],inactive
same,Potency,[5],inactive
same,outcome,[16],inactive
same,Potency,[17],inactive
same,Potency,[7],inactive
same,Potency,[8],inactive
same,Potency,[9],inactive
same,Potency,[10],inactive
same,Potency,[18],inactive
same,Potency,[11],inactive
same,outcome,[12],inactive
same,outcome,[13],inactive
CCCc1cc(C(N)=S)ccn1,Potency,[1],inactive
same,Potency,[2],inactive
same,Potency,[3],inactive
same,Potency,[5],inactive
same,Potency,[6],inactive
same,outcome,[16],inactive
same,Potency,[17],inactive
same,Potency,[7],inactive
same,Potency,[8],inactive
same,Potency,[9],inactive
same,Potency,[10],inactive
same,Potency,[11],inactive
same,outcome,[12],inactive
same,outcome,[13],inactive
CC(C)(C)c1ccc(O)c(O)c1,Potency,[1],15.9 µM (active) and 6.86 µM (active)
same,Potency,[2],inactive
same,Potency,[3],inactive
same,Potency,[5],inactive
same,outcome,[16],inactive
same,Potency,[17],inactive
same,Potency,[8],inactive
same,Potency,[9],50.2 µM (active) and 44.5 µM (active)
same,Potency,[11],inactive
same,outcome,[12],inactive
same,outcome,[13],inactive
same,outcome,[14],inactive
same,outcome,[15],inactive
